# Data reported in PubChem BioAssay AID1159580 (chemical genetic matrix, 2015).
# The campaign covered roughly 5,500 compounds. About 2,000 (36%) were called active. Inconclusive results (about 18%) are left out. This is one part of the list. Values without a mark were called inactive. Cut-off read from the data, not from the text of the source: active = normalized growth mostly below about 0.91 (no sharp cut-off); inconclusive = no clear call, values can overlap the other calls; inactive = mostly above about 0.92.
# Assay: chemical genetic growth profiling, strain panel (AID 1159580);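 note: tested at 20 µM; growth read once vehicle control cultures reached saturation at 30 °C; 1 = growth at the plate median or of vehicle wells; lower values mean less growth of the strain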
# Conditions: S. cerevisiae deletion strains, growth OD
# [1] = locus YAR019C, strain CDC15, active compounds read low
# [2] = locus YBL105C, strain PKC1, active compounds read low
# [3] = locus YBR135W, strain CKS1, active compounds read low
# [4] = locus YBR136W, strain MEC1, active compounds read low
# [5] = locus YBR160W, strain CDC28, active compounds read low
# [6] = locus YDL017W, strain CDC7, active compounds read low
# [7] = locus YDL028C, strain MPS1, active compounds read low
# [8] = locus YDL101C, strain DUN1, active compounds read low
# [9] = locus YDL108W, strain KIN28, active compounds read low
# [10] = locus YDL132W, strain cdc53, active compounds read low
# [11] = locus YDL214C, strain PRR2, active compounds read low
# [12] = locus YDR052C, strain DBF4, active compounds read low
# [13] = locus YDR054C, strain cdc34, active compounds read low
# [14] = locus YDR226W, strain ADK1, active compounds read low
# [15] = locus YDR477W, strain SNF1, active compounds read low
# [16] = locus YER123W, strain YCK3, active compounds read low
# [17] = locus YER133W, strain GLC7, active compounds read low
# [18] = locus YFL009W, strain cdc4, active compounds read low
# [19] = locus YFL029C, strain CAK1, active compounds read low
# [20] = locus YFR003C, strain YPI1, active compounds read low
# [21] = locus YFR019W, strain FAB1, active compounds read low
# [22] = locus YFR028C, strain CDC14, active compounds read low
# [23] = locus YGR040W, strain KSS1, active compounds read low
# [24] = locus YGR052W, strain FMP48, active compounds read low
# [25] = locus YGR092W, strain DBF2, active compounds read low
# [26] = locus YHR030C, strain SLT2, active compounds read low
# [27] = locus YHR079C, strain IRE1, active compounds read low
# [28] = locus YHR082C, strain KSP1, active compounds read low
# [29] = locus YHR205W, strain SCH9, active compounds read low
# [30] = locus YIL147C, strain SLN1, active compounds read low
# [31] = locus YJL095W, strain BCK1, active compounds read low
# [32] = locus YJL128C, strain PBS2, active compounds read low
# [33] = locus YJL157C, strain FAR1, active compounds read low
# [34] = locus YJR016C, strain ILV3, active compounds read low
# [35] = locus YJR066W, strain TOR1 (second series), active compounds read low
# [36] = locus YJR066W, strain TOR1, active compounds read low
# [37] = locus YKL048C, strain ELM1, active compounds read low
# [38] = locus YKL067W, strain YNK1, active compounds read low
# [39] = locus YKL101W, strain HSL1, active compounds read low
# [40] = locus YKL193C, strain SDS22, active compounds read low
# [41] = locus YKL203C, strain TOR2, active compounds read low
# [42] = locus YLR113W, strain HOG1, active compounds read low
# [43] = locus YLR133W, strain CKI1, active compounds read low
# [44] = locus YLR403W, strain SFP1, active compounds read low
# [45] = locus YML070W, strain DAK1, active compounds read low
# [46] = locus YMR001C, strain CDC5, active compounds read low
# [47] = locus YMR205C, strain PFK2 (second series), active compounds read low
# [48] = locus YMR277W, strain FCP1, active compounds read low
# [49] = locus YNL006W, strain LST8, active compounds read low
# [50] = locus YNL020C, strain ARK1, active compounds read low
# [51] = locus YNL161W, strain CBK1, active compounds read low
# [52] = locus YNL183C, strain NPR1, active compounds read low
# [53] = locus YNL207W, strain RIO2, active compounds read low
# [54] = locus YNL222W, strain SSU72, active compounds read low
# [55] = locus YNL307C, strain MCK1 (second series), active compounds read low
# [56] = locus YOL078W, strain AVO1, active compounds read low
# [57] = locus YOL136C, strain PFK27, active compounds read low
# [58] = locus YOR061W, strain CKA2, active compounds read low
# [59] = locus YOR119C, strain RIO1, active compounds read low
# [60] = locus YOR231W, strain MKK1, active compounds read low
# [61] = locus YOR329C, strain SCD5, active compounds read low
# [62] = locus YPL031C, strain PHO85, active compounds read low
# [63] = locus YPL153C, strain RAD53, active compounds read low
# [64] = locus YPL204W, strain HRR25, active compounds read low
# [65] = locus YPL209C, strain IPL1, active compounds read low
# [66] = locus YPL256C, strain CLN2, active compounds read low
# [67] = locus YPR025C, strain CCL1, active compounds read low
# [68] = locus YPR106W, strain ISR1, active compounds read low
# [69] = locus YPR111W, strain DBF20, active compounds read low
# [70] = strain NNK1, active compounds read low
# [71] = strain TSCII, active compounds read low
smiles,measurement,setting,value
Nc1nc(Cl)nc2c1ncn2[C@@H]1O[C@H](COP(=O)(O)OP(=O)(O)OP(=O)(O)O)[C@H](O)C1O (stereo partly specified),normalized growth,"locus YAL013W, strain DEP1, active compounds read low",0.999
same,normalized growth,"locus YAL040C, strain CLN3, active compounds read low",0.995
same,normalized growth,"locus YCL061C, strain MRC1 (second series), active compounds read low",1
same,normalized growth,"locus YDR363W, strain ESC2, active compounds read low",1.01
same,normalized growth,"locus YER002W, strain NOP16, active compounds read low",0.99
same,normalized growth,"locus YGR078C, strain PAC10, active compounds read low",1.01
same,normalized growth,"locus YJR075W, strain HOC1, active compounds read low",1
same,normalized growth,"locus YMR307W, strain GAS1, active compounds read low",0.997
same,normalized growth,"locus YNL128W, strain TEP1, active compounds read low",1.01
same,normalized growth,"locus YNL175C, strain NOP13, active compounds read low",0.995
same,normalized growth,"locus YNL197C, strain WHI3, active compounds read low",1.02
same,normalized growth,"locus YNL224C, strain SQS1, active compounds read low",0.987
same,normalized growth,"locus YOR083W, strain WHI5 (second series), active compounds read low",1.01
CCCc1c(C(=O)NNc2cccc(Cl)c2)cnn1-c1ccccc1,normalized growth,[1],0.984
same,normalized growth,[2],0.974
same,normalized growth,[3],0.987
same,normalized growth,[4],0.982
same,normalized growth,[5],0.976
same,normalized growth,[6],0.974
same,normalized growth,[7],0.995
same,normalized growth,[8],0.978
same,normalized growth,[9],0.988
same,normalized growth,[10],0.993
same,normalized growth,[11],0.944
same,normalized growth,[12],0.983
same,normalized growth,[13],0.986
same,normalized growth,[14],0.98
same,normalized growth,[15],0.954
same,normalized growth,[16],0.917
same,normalized growth,[17],0.957
same,normalized growth,[18],0.986
same,normalized growth,[19],0.98
same,normalized growth,[20],0.987
same,normalized growth,[21],0.937
same,normalized growth,[22],0.981
same,normalized growth,[23],0.925
same,normalized growth,[24],1
same,normalized growth,[25],0.957
same,normalized growth,[26],0.963
same,normalized growth,[27],0.963
same,normalized growth,[28],1
same,normalized growth,[29],0.933
same,normalized growth,[30],0.992
same,normalized growth,[31],0.968
same,normalized growth,[32],0.917
same,normalized growth,[33],0.937
same,normalized growth,[34],0.986
same,normalized growth,[35],0.911
same,normalized growth,[36],1.02
same,normalized growth,[37],0.968
same,normalized growth,[38],0.947
same,normalized growth,[39],0.924
same,normalized growth,[40],0.988
same,normalized growth,[41],0.987
same,normalized growth,[42],0.864
same,normalized growth,[43],0.936
same,normalized growth,[44],0.917
same,normalized growth,[45],0.927
same,normalized growth,[46],0.979
same,normalized growth,[47],0.948
same,normalized growth,[48],0.987
same,normalized growth,[49],0.996
same,normalized growth,[50],0.927
same,normalized growth,[51],0.983
same,normalized growth,[52],0.98
same,normalized growth,[53],0.983
same,normalized growth,[54],0.976
same,normalized growth,[55],0.935
same,normalized growth,[56],0.985
same,normalized growth,[57],0.897
same,normalized growth,[58],0.963
same,normalized growth,[59],1.01
same,normalized growth,[60],0.898
same,normalized growth,[61],0.981
same,normalized growth,[62],0.963
same,normalized growth,[63],0.94
same,normalized growth,[64],0.924
same,normalized growth,[65],0.973
same,normalized growth,[66],0.892
same,normalized growth,[67],0.982
same,normalized growth,[68],0.959
same,normalized growth,[69],0.965
same,normalized growth,[70],0.971
same,normalized growth,[71],0.988
CCCc1c(C(=O)NC2Cc3ccccc3C2)cnn1-c1ccccc1,normalized growth,[1],0.986
same,normalized growth,[2],0.99
same,normalized growth,[3],0.996
same,normalized growth,[4],0.99
same,normalized growth,[5],0.99
same,normalized growth,[6],0.999
same,normalized growth,[7],0.993
same,normalized growth,[8],0.993
same,normalized growth,[9],0.997
same,normalized growth,[10],0.99
same,normalized growth,[11],0.976
same,normalized growth,[12],0.998
same,normalized growth,[13],0.983
same,normalized growth,[14],0.991
same,normalized growth,[15],0.964
same,normalized growth,[16],0.979
same,normalized growth,[17],0.965
same,normalized growth,[18],0.986
same,normalized growth,[19],0.988
same,normalized growth,[20],0.995
same,normalized growth,[21],0.974
same,normalized growth,[22],0.986
same,normalized growth,[23],0.96
same,normalized growth,[24],1.05
same,normalized growth,[25],1.01
same,normalized growth,[26],0.97
same,normalized growth,[27],1
same,normalized growth,[28],1.04
same,normalized growth,[29],0.991
same,normalized growth,[30],0.994
same,normalized growth,[31],0.991
same,normalized growth,[32],0.979
same,normalized growth,[33],0.969
same,normalized growth,[34],0.98
same,normalized growth,[35],0.93
same,normalized growth,[36],0.986
same,normalized growth,[37],0.982
same,normalized growth,[38],0.991
same,normalized growth,[39],0.972
same,normalized growth,[40],0.988
same,normalized growth,[41],1.01
same,normalized growth,[42],0.951
same,normalized growth,[43],0.968
same,normalized growth,[44],0.956
same,normalized growth,[45],0.97
same,normalized growth,[46],0.987
same,normalized growth,[47],0.987
same,normalized growth,[48],0.989
same,normalized growth,[49],0.995
same,normalized growth,[50],0.984
same,normalized growth,[51],0.991
same,normalized growth,[52],0.998
same,normalized growth,[53],0.987
same,normalized growth,[54],0.992
same,normalized growth,[55],0.998
same,normalized growth,[56],0.985
same,normalized growth,[57],0.96
same,normalized growth,[58],0.977
same,normalized growth,[59],1.01
same,normalized growth,[60],0.934
same,normalized growth,[61],0.992
same,normalized growth,[62],0.98
same,normalized growth,[63],0.956
same,normalized growth,[64],0.963
same,normalized growth,[65],0.994
same,normalized growth,[66],0.921
same,normalized growth,[67],0.998
same,normalized growth,[68],0.98
same,normalized growth,[69],0.981
same,normalized growth,[70],0.986
same,normalized growth,[71],0.997
CCCc1c(C(=O)Sc2ccccn2)cnn1-c1ccc(Cl)cc1,normalized growth,[1],0.957
same,normalized growth,[2],0.962
same,normalized growth,[3],0.957
same,normalized growth,[4],0.964
same,normalized growth,[5],0.944
same,normalized growth,[6],0.963
same,normalized growth,[7],0.966
same,normalized growth,[8],0.964
same,normalized growth,[9],0.955
same,normalized growth,[10],0.95
same,normalized growth,[11],0.861
same,normalized growth,[12],0.962
same,normalized growth,[13],0.948
same,normalized growth,[14],0.959
same,normalized growth,[15],0.876
same,normalized growth,[16],0.847
same,normalized growth,[17],0.878
same,normalized growth,[18],0.957
same,normalized growth,[19],0.948
same,normalized growth,[20],0.955
same,normalized growth,[21],0.908
same,normalized growth,[22],0.955
same,normalized growth,[23],0.845
same,normalized growth,[24],0.919
same,normalized growth,[25],0.879
same,normalized growth,[26],0.933
same,normalized growth,[27],0.931
same,normalized growth,[28],0.907
same,normalized growth,[29],0.93
same,normalized growth,[30],0.967
same,normalized growth,[31],0.951
same,normalized growth,[32],0.932
same,normalized growth,[33],0.849
same,normalized growth,[34],0.955
same,normalized growth,[35],0.822
same,normalized growth,[36],0.87
same,normalized growth,[37],0.911
same,normalized growth,[38],0.885
same,normalized growth,[39],0.912
same,normalized growth,[40],0.961
same,normalized growth,[41],0.942
same,normalized growth,[42],0.804 (active)
same,normalized growth,[43],0.912
same,normalized growth,[44],0.861
same,normalized growth,[45],0.869
same,normalized growth,[46],0.953
same,normalized growth,[47],0.932
same,normalized growth,[48],0.964
same,normalized growth,[49],0.98
same,normalized growth,[50],0.911
same,normalized growth,[51],0.955
same,normalized growth,[52],0.881
same,normalized growth,[53],0.955
same,normalized growth,[54],0.957
same,normalized growth,[55],0.912
same,normalized growth,[56],0.957
same,normalized growth,[57],0.878
same,normalized growth,[58],0.898
same,normalized growth,[59],0.947
same,normalized growth,[60],0.897
same,normalized growth,[61],0.957
same,normalized growth,[62],0.903
same,normalized growth,[63],0.899
same,normalized growth,[64],0.895
same,normalized growth,[65],0.952
same,normalized growth,[66],0.755 (active)
same,normalized growth,[67],0.954
same,normalized growth,[68],0.95
same,normalized growth,[69],0.937
same,normalized growth,[70],0.961
same,normalized growth,[71],0.955
